Laboratory results as given in PubChem BioAssay AID588689 (Southern Research Specialized Biocontainment Screening …, 2011).
Hit rate of the full screen: of about 340,000 compounds, about 1,000 (0.29%) were called active. Cut-off read from the data, not from the text of the source: inconclusive = inhibition above about 29% without an active follow-up result; inactive = below that. A selection follows. Potency and affinity values are given separately.

Target: Genome polyprotein (Dengue virus type 2 (strain 16681-PDK53)) (UniProt P29991)
Test: Dengue-2 NS5 methyltransferase inhibitors, primary screen, biochemical, confirmation dose response (AID 588689)
Settings: Dengue-2 NS5 methyltransferase capping enzyme assay, at 25 µM, stronger effect = higher value
[1] = measured here: pilot screen replicate inhibition

| Structure (SMILES) | inhibition | inhibition [1] [%] |
| --- | --- | --- |
| Cc1ncc(C(O)c2ccc(N(C)C)cc2)n1Cc1ccccc1 (centres undefined) | 0% (inactive) | – |
| CC(C)C(C(=O)NC1CCCC1)N(Cc1ccco1)C(=O)CNS(=O)(=O)c1ccccc1 (centres undefined) | -8.96% (inactive) | – |
| CCn1c(=O)n(CC)c2cc(N3CCCC3)c(NC(=O)c3ccc(OC)c(Br)c3)cc21 | -2.72% (inactive) | – |
| O=c1ccc(-c2ccc(S(=O)(=O)NCc3cccc(Br)c3)s2)n[nH]1 | -1.36% (inactive) | – |
| CCCCNC(=O)CN(Cc1ccco1)S(=O)(=O)c1ccc(C(C)=O)cc1 | -2.95% (inactive) | – |
| O=C(O)CC1CCC(=C(Cl)Cl)C1 (centres undefined) | 4.83% (inactive) | – |
| Cc1ccc(S(=O)(=O)N(CC(=O)Nc2cccc(C(F)(F)F)c2)C(=O)N2CCN(C)CC2)cc1 | -4.32% (inactive) | – |
| CCn1c(SCC(=O)NC)nnc1C(C)C | 4.79% (inactive) | – |
| Cc1ccccc1-c1c(C)oc2cc(O)ccc2c1=O | 1.35% (inactive) | – |
| COCCN(C(=O)COC(=O)CCc1ccccc1)c1c(N)n(Cc2ccccc2)c(=O)[nH]c1=O | 0% (inactive) | – |
| O=C(O)CCn1cc(/C=C\C(=O)c2ccc(Cl)cc2)c(-c2cccc(Br)c2)n1 | 26% (inactive) | – |
| O=C(O)CCn1cc(/C=C/C(=O)c2ccc(Cl)cc2)c(-c2ccc(Br)cc2)n1 | 12.8% (inactive) | – |
| CCOc1ccc(NC(=O)CSc2nc(C3CC3)nc3ccccc23)cc1 | 15.3% (inactive) | – |
| CCOC(=O)c1c(NC(=O)C(Sc2ccccc2)c2ccccc2)sc(C(N)=O)c1C (centres undefined) | 2.74% (inactive) | 3.33 |
| O=c1c2ccccc2[nH]c(=S)n1-c1cccc(S(=O)(=O)N2CCCC2)c1 | -8.01% (inactive) | – |
| CCC(C)/C=C/C1=CC2=C(Cl)C(=O)C3(C)OC(=O)C(C(=O)C(C)C(C)O)C3C2=CO1 (centres undefined) | 4.35% (inactive) | – |
| CC[C@H](C)/C=C(C)/C=C/C1=CC2=CC(=O)[C@]3(C)OC(=O)[C@@H](C(C)=O)[C@@H]3C2=CO1 | 7.68% (inactive) | – |
| O=C(Cn1ncc2c([nH]c3ccccc32)c1=O)NCCCN1CCN(c2ccccc2)CC1 | 0% (inactive) | – |
| C=CCn1cc(C(=O)NCC2CCCO2)c(=O)c2cc(S(=O)(=O)N3CCCCCC3)ccc21 (centres undefined) | -3.55% (inactive) | – |
| S=c1[nH]nc(Cc2cccs2)n1-c1ccccc1 | -2.82% (inactive) | – |
| CC(C)(C)c1nnc(NC(=O)C2CCN(c3ncccn3)CC2)s1 | -2.45% (inactive) | – |
| O=C(c1ccccc1)c1ccc(Oc2ccc([N+](=O)[O-])cc2[N+](=O)[O-])cc1 | -2.33% (inactive) | – |

| Structure (SMILES) | inhibition | inhibition [1] [%] |
| --- | --- | --- |
| COc1cc(/C=C2/SC(=O)NC2=O)ccc1Oc1ccc([N+](=O)[O-])cc1[N+](=O)[O-] | 23.6% (inactive) | – |
| COc1cc(/C=C2/C(=O)N(c3ccc(C)c(C)c3)N=C2C)cc([N+](=O)[O-])c1O | 9.88% (inactive) | -3.04 |
| CC1=NN(c2ccc([N+](=O)[O-])cc2)C(=O)/C1=C\N(C)C | -9.46% (inactive) | – |
| O=C(c1ccc(Cl)s1)N1CCc2ccccc21 | -1.37% (inactive) | – |
| O=C(CCN1CCCCC1=O)NC1CCCN(Cc2ccc(Cl)cc2)C1 (centres undefined) | -5.2% (inactive) | – |
| O=C1NC(=O)/C(=C\c2ccccc2Oc2ccc(F)c(F)c2)S1 | 24.6% (inactive) | – |
| Cc1ccc(Oc2ccccc2/C=C2\SC(=O)N(C)C2=O)cc1 | 0% (inactive) | 5.03 |
| CN1C(=O)/C(=C/c2ccccc2OCc2ccc(F)cc2)N(C)C1=S | -7.89% (inactive) | – |
| O=C1NC(=O)/C(=C/c2ccccc2Oc2ccc(Cl)cc2)S1 | -4.16% (inactive) | – |
| CCOC(=O)CN(C(=O)CNC(=O)c1ccco1)C(C(=O)NC1CCCC1)c1ccccc1OCC (centres undefined) | -1.62% (inactive) | – |
| NS(=O)(=O)c1ccc(CCNC(=O)CCNS(=O)(=O)c2ccccc2C(F)(F)F)cc1 | 0% (inactive) | – |
| C/C(=N\NS(=O)(=O)c1ccccc1)c1cccc(NC(=O)c2cccc(Cl)c2)c1 | -5.93% (inactive) | – |
| COc1cccc(NC(=O)CN(C)C(=O)CN2C(=O)c3ccc([N+](=O)[O-])cc3C2=O)c1 | -7.27% (inactive) | – |
| CS(=O)(=O)c1ccc(C(=O)OCC(=O)c2ccc(Cl)s2)cc1 | 4.34% (inactive) | – |
| CCCCCNC(=O)C1CCC(Cn2c(=S)[nH]c3ccccc3c2=O)CC1 (centres undefined) | -0.74% (inactive) | – |
| O=C(O)c1ccccc1Nc1ccccc1C(=O)O | 4.09% (inactive) | – |
| COc1cccc(Nc2ccccc2C(=O)O)c1 | -2.96% (inactive) | – |
| COc1ccccc1/C(C)=N/NC(=O)c1nnn(-c2nonc2N)c1C(C)C | -2.62% (inactive) | – |
| CC(=O)N1CCc2c(sc(NC(=O)c3cccc(N4C(=O)CCC4=O)c3)c2C(N)=O)C1 | -10.4% (inactive) | – |
| O=Cc1ccc(C(=O)O)cc1 | -0.73% (inactive) | – |
| Cc1cccc(N2C(=O)/C(=C\c3ccc(C(=O)O)cc3)c3ccccc3C2=O)c1 | 25% (inactive) | – |
| Cn1nc(-c2ccc(Cl)cc2)cc1NC(=O)Nc1ccccc1 | -6.13% (inactive) | – |

| Structure (SMILES) | inhibition | inhibition [1] [%] |
| --- | --- | --- |
| COc1ccc(CN(C)C(=O)Cn2cnc3c(OCc4ccccc4)ncnc32)cc1OC | 3.64% (inactive) | 2.12 |
| O=C1c2cccc3cccc(c23)C(=O)N1CCN1CCN(CC(O)COc2ccccc2)CC1 (centres undefined) | 1.28% (inactive) | – |
| COc1ccc(C)cc1NC(=O)CN1CCN(c2ccccn2)CC1 | -3.92% (inactive) | – |
| Cn1c(=O)c2[nH]c(-c3ccccc3Cl)c(O)c2n(C)c1=O | -9.85% (inactive) | – |
| CC(=O)Nn1cc2c(c1-c1ccccc1)c(=O)n(C)c(=O)n2C | -11.6% (inactive) | -4.71 |
| CSc1nc(C=Nc2ccccc2Cl)c(O)n1Cc1cccc(Cl)c1 | -15.4% (inactive) | – |
| CCc1nnc(SCC(=O)Nc2ccc3c(c2)OCO3)n1CC | 2.59% (inactive) | – |
| COc1cc(/C=C/c2ccc3cccc(O)c3n2)c(Br)cc1O | -37.2% (inactive) | – |
| COc1cc(C=C2C(=O)c3ccccc3C2=O)ccc1O | 25.4% (inactive) | – |
| CCCCN1C(=O)NC(NS(=O)(=O)c2ccc(N)cc2)(C(F)(F)F)C1=O (centres undefined) | 1.6% (inactive) | – |
| CC#CCN1C=C(C(=O)OCC)C(C)N(Cc2ccc(Br)cc2)S1(=O)=O (centres undefined) | 3.64% (inactive) | -3.33 |
| COc1ccccc1N1CCN(C2CC(=O)N(c3ccc(F)cc3)C2=O)CC1 (centres undefined) | 10.3% (inactive) | – |
| COc1ccccc1N1C(=O)CC(N(O)c2ccccc2)C1=O (centres undefined) | -4.6% (inactive) | – |
| CCN(CC)C1CC(=O)N(c2ccc(Br)cc2)C1=O (centres undefined) | -14.3% (inactive) | – |
| CCCCOc1ccc(N2C(=O)CC(N(O)c3ccccc3)C2=O)cc1 (centres undefined) | -3.24% (inactive) | – |
| CC(=O)c1ccc(C(=O)N(C)C2CCCN(Cc3ccccc3F)C2)s1 (centres undefined) | -12.1% (inactive) | – |
| COc1ccc(-c2csc(NS(=O)(=O)c3ccc([N+](=O)[O-])cc3)n2)cc1 | 19.5% (inactive) | – |
| Cc1ccc(S(=O)(=O)Nc2ccccc2C(=O)Nc2nc(-c3ccc(F)cc3)cs2)cc1 | 0.64% (inactive) | – |
| O=S(=O)(Nc1nc(-c2ccccc2)cs1)c1cccc(C(F)(F)F)c1 | 19.9% (inactive) | – |
| Cc1ccc(S(=O)(=O)Nc2nc(-c3ccccc3)cs2)cc1 | 23% (inactive) | – |
| COc1ccc(S(=O)(=O)N2CCCC2C(=O)NCc2cccs2)cc1 (centres undefined) | -17.2% (inactive) | – |
| CCOc1ccc(S(=O)(=O)N2CCCCC2)c2ccccc12 | -5.6% (inactive) | – |

| Structure (SMILES) | inhibition | inhibition [1] [%] |
| --- | --- | --- |
| CCc1cccc(C)c1NC(=O)CSc1nc2ccccc2n1CC(=O)N(C)C | -2.07% (inactive) | – |
| Cc1ccc(NS(=O)(=O)c2ccc(N/N=C/c3ccncc3)c([N+](=O)[O-])c2)c(C)c1 | 2.21% (inactive) | – |
| O=C(O)COc1ccccc1/C=N/NC(=O)c1cc(-c2ccccc2)nc2ccccc12 | 7.47% (inactive) | – |
| O=C(O)COc1ccccc1/C=N/NC(=O)c1cc(-c2ccc(F)cc2)nc2ccccc12 | 1.48% (inactive) | – |
| O=C(O)COc1ccccc1C=NNc1ccc([N+](=O)[O-])cc1S(=O)(=O)Nc1ccc(Cl)cc1 | 35% (inactive) | – |
| COc1ccccc1NS(=O)(=O)c1cccc(C(=O)N/N=C/c2ccccc2OCC(=O)O)c1 | -8.38% (inactive) | – |
| O=C(O)COc1ccccc1/C=N/Nc1ccc(S(=O)(=O)N2CCOCC2)cc1[N+](=O)[O-] | 6.86% (inactive) | – |
| COc1ccc(NS(=O)(=O)c2cc([N+](=O)[O-])ccc2NN=Cc2ccccc2OCC(=O)O)cc1 | -8.26% (inactive) | – |
| CCN(CC)S(=O)(=O)c1ccc(N/N=C/c2ccccc2OCC(=O)O)c([N+](=O)[O-])c1 | 13.7% (inactive) | – |
| CNC(=O)N(O)C1N(/N=C/c2ccc(C)cc2)C(=S)SC1(C)C (centres undefined) | -3.93% (inactive) | – |
| O=C(CCOc1ccccc1)NNC(=O)c1ccccc1 | -4.63% (inactive) | – |
| Cc1ccc(C)c(C(=O)CCC(=O)Nc2cccnc2)c1 | -3.23% (inactive) | – |
| CC1=C(C#N)C(=O)NC1(C)O (centres undefined) | 5.14% (inactive) | – |
| COc1ccc(N(CC(=O)N2CCN(Cc3ccccc3)CC2)S(=O)(=O)c2ccccc2)cc1 | -5.2% (inactive) | – |
| O=C(c1cccs1)N(Cc1ccco1)C1CCS(=O)(=O)C1 (centres undefined) | -4.01% (inactive) | – |
| O=C(Nc1ccccc1)c1ccccc1NC(=O)[C@H]1CCCC[C@H]1C(=O)O | -3.92% (inactive) | -1.53 |
| CCC(C)Sc1cc(-c2nc3ccc(Cl)cn3c2NC2CCCCC2)ccc1OC (centres undefined) | -12.6% (inactive) | – |
| Cc1cc(OC(C)C(=O)NC2CCN(Cc3ccccc3)CC2)c2c(C)cc(=O)oc2c1 (centres undefined) | -2.72% (inactive) | – |
| CCCCOC(=O)C1=C(C)NC(=O)NC1c1ccc(OC)cc1 (centres undefined) | -0.39% (inactive) | – |
| Cn1cc(C(=O)Nc2ccc(F)c(F)c2)cn1 | 0% (inactive) | – |
| COCC(=O)Nc1ccc(N2CCCC2)c(S(=O)(=O)Nc2ccccc2OC)c1 | -9.92% (inactive) | – |
